Compounds with a hit are over-represented: about 1.4% of the library has one in this group of screens.
Sa ugtP lethal = growth inhibition of ugtP-null S. aureus, primary screen, RN4220 ugtP deletion, OD600; growth inhibition, % (concentration not given with the values); 16 h; 330,000 compounds, 0.54% hits; AID 1259309, 2017; in the data active means growth inhibition above about 68%;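 further: plate controls were untreated wells for no effect and antibiotic for full effect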
Yp Topo-I inh = Yersinia pestis topoisomerase I inhibitors, primary screen, biochemical, cleavage product accumulation, plate reader, single point | activity, % at 10 µM | AID 504884, 2011 | DNA topoisomerase I (Yersinia pestis CO92) | 360,000 compounds, 0.064% hits | Y. pestis Topo-I cleavage product accumulation; in the data active means activity above about 50%, passing the limit was not always enough
Sa RN4220 lethal = growth inhibition of S. aureus RN4220, primary screen, OD600; inhibition, % (concentration not given with the values); AID 1259311, 2017; 330,000 compounds, 0.33% hits; 16 h; in the data active means inhibition above about 85%;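 further: plate controls were untreated cells for no effect and reference antibiotic for full effect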
BJeLR viability = MLPCN primary cell-based screen for lethality selective to Ras in HRASV12 cells; BJeLR (HRASV12) viability, CellTiter-Glo ATP luminescence, 48 h; inhibition, % (no concentration beside the values); 300,000 compounds, 0.17% hits; AID 1554, 2009; in the data active means inhibition above about 50%
PrP 5UTR inh = inhibition of PrP 5' UTR reporter expression; cell-based PrP 5' UTR mRNA reporter, plate reader; inhibition, % (no concentration beside the values); 340,000 compounds, 0.35% hits; AID 488862, 2010; in the data active means inhibition above about 52%; further: 0 = median of the neutral control wells
PfHsp40 yeast = rescue of yeast from PfHsp40 toxicity, primary screen, S. cerevisiae, ATP luminescence. AID 504582, 2011. growth rescue, % at 12.5 µM. S. cerevisiae expressing PfHsp40, growth rescue. 340,000 compounds, 0.68% hits; in the data active means growth rescue above about 28%, passing the limit was not always enough;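 further: yeast W303a lacking pdr1 and pdr3 grown in galactose medium; growth measured after three days at 30 °C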
* = called active by the depositor; ? = inconclusive; . = no result shown.

SMILES | Sa ugtP lethal | Yp Topo-I inh | Sa RN4220 lethal | BJeLR viability | PrP 5UTR inh | PfHsp40 yeast
N[C@@H](Cc1c[nH]c2ccccc12)c1nnc(SCc2ccccc2)o1 | -8.9 | 7.1 | 9.0 | 7.9 | -8.7 | 0.4
O=C(NCc1ccccc1)c1ccccc1Br | -8.1 | 0.4 | 1.5 | -0.8 | -9.8 | -0.8
Cc1cc(C(=O)COC(=O)c2ccco2)c(C)n1Cc1ccco1 | 0.3 | 5.4 | 5.0 | 2.3 | 26.8 | -0.1
c1ccc(Cn2ccc(-c3cnc(-c4ccccc4)s3)n2)cc1 | 14.0 | -6.9 | -5.4 | -1.8 | -52.4 | 69.4*
COc1cccc2c1C(=O)C[C@]1(CCCCC1C)O2 (stereo partly drawn) | 7.1 | . | 7.3 | . | . | .
O=C(C(=C([O-])c1ccccc1)[n+]1ccc2ccccc2c1)c1ccccc1 | 4.1 | . | 7.4 | . | . | .
O=[N+]([O-])c1cccc(-c2cc(-c3cc(Br)ccc3O)[nH]n2)c1 | 21.1 | -29.1 | 15.8 | 0.0 | -22.6 | 285.3*
S=C(Nc1ccc(Cl)c(Cl)c1)NC1CCCCC1 | 75.2 | -4.0 | 73.8 | -2.8 | -32.8 | 190.5*
CC(C)C(=O)N1CCN(c2ccc(NC(=O)c3ccc([N+](=O)[O-])o3)cc2Cl)CC1 | 55.5 | -2.4 | 47.5 | . | -74.1 | 3.5
CCOC(=O)c1sc(NC(=O)c2ccc(S(=O)(=O)N3CCCCCC3)cc2)nc1-c1ccccc1 | 5.3 | 0.2 | 1.4 | -4.6 | -19.7 | 49.6*
Cc1noc(C)c1NC(=O)Nc1cccc2c1OC(CN(C)C(=O)Nc1ccc(C(F)(F)F)cc1)C(C)CN(C(C)CO)C2=O (stereo not drawn) | -11.5 | . | 0.0 | . | . | .
Cc1cc(C)cc(N=c2c([N+](=O)[O-])nn(-c3cccc(Cl)c3)n2O)c1 | 83.9 | -3.8 | 87.9* | 3.6 | -25.8 | -1.4
CC(=O)c1cccc(NC(=O)CCc2nnc3ccc(N4CCN(C)CC4)nn23)c1 | 11.7 | 4.2 | 5.6 | -2.7 | -19.6 | -1.8
Cc1cc(-c2ccccc2)n(-c2cc(NN=Cc3ccccc3O)ncn2)n1 | 100.7* | . | 78.6 | . | . | .
CCCCC1CCCO[C@@](C(=O)NCc2cc(C)n(C)n2)(C(F)(F)F)C1 (stereo partly drawn) | 1.0 | . | 3.1 | . | . | .
Cc1ccccc1Oc1cc(-n2ncc(Cl)c(Cl)c2=O)ncn1 | 92.0* | 6.9 | 57.9 | . | -9.7 | -1.9
CC(=O)N1CC[n+]2c(-c3ccc(Cl)cc3)csc21 | 17.6 | 1.1 | -0.4 | 1.5 | -24.1 | 65.7*
O=c1cc(N=Nc2ccc(Cl)cc2)[nH]c(=O)[nH]1 | 100.4* | -5.8 | 99.6* | 13.1 | -28.4 | 2.5
COC(=O)C1=C(c2ccc(C(C)=O)cc2)CC2CCC1N2C(=O)NCc1ccco1 (stereo not drawn) | 7.8 | . | 7.0 | . | . | .
Cc1noc(C)c1NC(=O)Nc1cccc2c1OC(CN(C)C(=O)NC1CCCCC1)C(C)CN(C(C)CO)C2=O (stereo not drawn) | -0.9 | . | -1.0 | . | . | .
CCC[C@@H](CN1CCC[C@H]1CN1C(N)=NC[C@H]1CC(C)C)N1C[C@@H](Cc2ccccc2)N(CCCC2CCCC2)C1=N | 100.6* | 12.9 | 99.6* | . | -6.6 | 1.1
COc1ccc(-c2cc(C(=O)N3CCN(c4ccccc4F)CC3)c3ccccc3n2)c(OC)c1 | 10.5 | 30.0 | -0.8 | -15.1 | -9.2 | 376.4*
CN1CCN(c2ccc(NC(=O)c3ccc([N+](=O)[O-])o3)cc2Cl)CC1 | 100.7* | -7.5 | 99.3* | -1.1 | 4.3 | -1.2
COc1ccc(N=Nc2c(C)[nH]c3ccccc23)cc1 | 81.7* | -7.7 | -2.0 | -7.5 | -51.1 | 0.8
CC(C)Oc1ccccc1C1CC(=O)Nc2cc3c(cc21)OCCO3 (stereo not drawn) | -5.9 | 16.2 | -0.3 | 64.4* | 60.8* | 0.0
SMILES | Sa ugtP lethal | Yp Topo-I inh | Sa RN4220 lethal | BJeLR viability | PrP 5UTR inh | PfHsp40 yeast
N#CC1(c2ccccc2)CCCN1C(=O)c1ccccc1Br (stereo not drawn) | -4.9 | -3.0 | 0.1 | -1.4 | 3.3 | 0.6
CC(=O)OC(C)(C)/C=C/C(=O)[C@](C)(O)C1[C@H](O)C[C@@]2(C)C3CC=C4C(C=C(O[C@@H]5O[C@H](CO)[C@@H](O)[C@H](O)[C@H]5O)C(=O)C4(C)C)[C@]3(C)C(=O)C[C@]12C (stereo partly drawn) | . | 13.3 | . | . | -5.4 | 0.0
Cc1ccc(CN2C(=O)C3Cc4c([nH]c5ccccc45)C(C)(C)N3C2=O)cc1 (stereo not drawn) | 3.4 | . | -0.4 | . | . | .
CCOc1ccc(C(=O)C(CN2CCOCC2)c2ccccc2)cc1 (stereo not drawn) | 34.6 | 13.5 | 16.1 | -0.2 | -20.5 | ?
CC1CCC2C(=O)NC(Cc3ccccc3)C(=O)N2C1c1ccccc1 (stereo not drawn) | 6.4 | . | 5.7 | . | . | .
Cc1noc(C)c1COc1ccc(C(=O)OC(C)C(=O)Nc2ccc(N3CCOCC3)cc2)cc1 (stereo not drawn) | 11.9 | 10.9 | 3.6 | 4.2 | -6.6 | 67.1*
O=C(NCc1ccc(OC(F)(F)F)cc1)c1cc(-c2ccccc2)nn1CC1CC(c2cccnc2)=NO1 (stereo not drawn) | -0.2 | 23.9 | -2.2 | -0.6 | -3.0 | 65.0*
CCOc1ccc(C(C)=O)cc1COC(=O)c1ccccc1C(=O)N(C)Cc1ccccc1 | 12.2 | 28.4 | 9.8 | . | -6.4 | 96.0*
CCCC(CN1CCCC1CN1C(N)=NCC1Cc1ccccc1)N1CC(C(C)CC)N(CCc2ccc(Cl)c(Cl)c2)C1=N (stereo not drawn) | 100.4* | . | 100.6* | . | . | .
O=S(=O)(c1ccccc1)c1cnn(-c2ccccc2)c1-c1ccc(F)cc1 | 8.5 | 1.7 | 11.5 | 4.6 | -11.0 | 49.0*
COc1ccc(/C=C/c2c(-c3ccc(OC)cc3)oc3ccc(-c4ccc(OC)cc4)cc23)cc1 | . | -6.0 | . | 0.9 | 4.7 | -1.2
C=C1C(=O)[C@@]23C(O)CC4C(C)(C)CCC(O)[C@@]4(C)C2CCC1C3O (stereo partly drawn) | 2.9 | . | 15.2 | . | . | .
O=C(CSc1nnc(COc2ccc(Cl)cc2)o1)N1c2ccccc2CCc2ccccc21 | -23.9 | 61.2* | -2.8 | 7.3 | -18.3 | 0.1
C#CCOCCOCCOCCNc1nc(N2CCN(C(=O)C(Cc3ccc(O)cc3)n3cc(C(N)CC(C)C)nn3)CC2)nc(N2CCN(C(=O)C(C(C)CC)n3cc(C(N)Cc4ccc(O)cc4)nn3)CC2)n1 (stereo not drawn) | 0.3 | . | -0.1 | . | . | .
O=C1OC(CN(Cc2ccccc2)Cc2ccccc2)CN1N=Cc1ccc([N+](=O)[O-])o1 (stereo not drawn) | 99.6* | -7.1 | 80.1 | . | 0.5 | -2.0
C=CCC[C@@H](Cc1ccc(F)cc1)C(=O)OC[C@H]1CCCN1C(=O)[C@@H](CC=C)CC(=O)N[C@H](CO)Cc1ccccc1 | . | 17.8 | . | . | -15.1 | 38.6*
